# According to PubChem BioAssay AID1159580 (chemical genetic matrix, 2015):
# About 2,000 (36%) of roughly 5,500 compounds were called active. Inconclusive results (about 18%) are left out. The list shows a part of the results. Unmarked numbers belong to inactive results. Rule as the data show it: active = normalized growth mostly below about 0.91 (no sharp cut-off); inconclusive = no clear call, values can overlap the other calls; inactive = mostly above about 0.92.
# Test: chemical genetic growth profiling, strain panel (AID 1159580);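 also: tested at 20 µM; growth read once vehicle control cultures reached saturation at 30 °C; 1 = growth at the plate median or of vehicle wells; lower values mean less growth of the strain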
# Conditions: S. cerevisiae deletion strains, growth OD
# [1] = locus YAR019C, strain CDC15, active compounds read low
# [2] = locus YBL105C, strain PKC1, active compounds read low
# [3] = locus YBR135W, strain CKS1, active compounds read low
# [4] = locus YBR136W, strain MEC1, active compounds read low
# [5] = locus YBR160W, strain CDC28, active compounds read low
# [6] = locus YDL017W, strain CDC7, active compounds read low
# [7] = locus YDL028C, strain MPS1, active compounds read low
# [8] = locus YDL101C, strain DUN1, active compounds read low
# [9] = locus YDL108W, strain KIN28, active compounds read low
# [10] = locus YDL132W, strain cdc53, active compounds read low
# [11] = locus YDL214C, strain PRR2, active compounds read low
# [12] = locus YDR052C, strain DBF4, active compounds read low
# [13] = locus YDR054C, strain cdc34, active compounds read low
# [14] = locus YDR226W, strain ADK1, active compounds read low
# [15] = locus YDR477W, strain SNF1, active compounds read low
# [16] = locus YER123W, strain YCK3, active compounds read low
# [17] = locus YER133W, strain GLC7, active compounds read low
# [18] = locus YFL009W, strain cdc4, active compounds read low
# [19] = locus YFL029C, strain CAK1, active compounds read low
# [20] = locus YFR003C, strain YPI1, active compounds read low
# [21] = locus YFR019W, strain FAB1, active compounds read low
# [22] = locus YFR028C, strain CDC14, active compounds read low
# [23] = locus YGR040W, strain KSS1, active compounds read low
# [24] = locus YGR052W, strain FMP48, active compounds read low
# [25] = locus YGR092W, strain DBF2, active compounds read low
# [26] = locus YHR030C, strain SLT2, active compounds read low
# [27] = locus YHR079C, strain IRE1, active compounds read low
# [28] = locus YHR082C, strain KSP1, active compounds read low
# [29] = locus YHR205W, strain SCH9, active compounds read low
# [30] = locus YIL147C, strain SLN1, active compounds read low
# [31] = locus YJL095W, strain BCK1, active compounds read low
# [32] = locus YJL128C, strain PBS2, active compounds read low
# [33] = locus YJL157C, strain FAR1, active compounds read low
# [34] = locus YJR016C, strain ILV3, active compounds read low
# [35] = locus YJR066W, strain TOR1 (second series), active compounds read low
# [36] = locus YJR066W, strain TOR1, active compounds read low
# [37] = locus YKL048C, strain ELM1, active compounds read low
# [38] = locus YKL067W, strain YNK1, active compounds read low
# [39] = locus YKL101W, strain HSL1, active compounds read low
# [40] = locus YKL193C, strain SDS22, active compounds read low
# [41] = locus YKL203C, strain TOR2, active compounds read low
# [42] = locus YLR113W, strain HOG1, active compounds read low
# [43] = locus YLR133W, strain CKI1, active compounds read low
# [44] = locus YLR403W, strain SFP1, active compounds read low
# [45] = locus YML070W, strain DAK1, active compounds read low
# [46] = locus YMR001C, strain CDC5, active compounds read low
# [47] = locus YMR205C, strain PFK2 (second series), active compounds read low
# [48] = locus YMR277W, strain FCP1, active compounds read low
# [49] = locus YNL006W, strain LST8, active compounds read low
# [50] = locus YNL020C, strain ARK1, active compounds read low
# [51] = locus YNL161W, strain CBK1, active compounds read low
# [52] = locus YNL183C, strain NPR1, active compounds read low
# [53] = locus YNL207W, strain RIO2, active compounds read low
# [54] = locus YNL222W, strain SSU72, active compounds read low
# [55] = locus YNL307C, strain MCK1 (second series), active compounds read low
# [56] = locus YOL078W, strain AVO1, active compounds read low
# [57] = locus YOL136C, strain PFK27, active compounds read low
# [58] = locus YOR061W, strain CKA2, active compounds read low
# [59] = locus YOR119C, strain RIO1, active compounds read low
# [60] = locus YOR231W, strain MKK1, active compounds read low
# [61] = locus YOR329C, strain SCD5, active compounds read low
# [62] = locus YPL031C, strain PHO85, active compounds read low
# [63] = locus YPL153C, strain RAD53, active compounds read low
# [64] = locus YPL204W, strain HRR25, active compounds read low
# [65] = locus YPL209C, strain IPL1, active compounds read low
# [66] = locus YPL256C, strain CLN2, active compounds read low
# [67] = locus YPR025C, strain CCL1, active compounds read low
# [68] = locus YPR106W, strain ISR1, active compounds read low
# [69] = locus YPR111W, strain DBF20, active compounds read low
# [70] = strain NNK1, active compounds read low
# [71] = strain TSCII, active compounds read low
smiles,measurement,setting,value
O=S(=O)(Nc1ccccc1Oc1ccccc1)c1ccc(-c2ccno2)s1,normalized growth,[1],0.974
same,normalized growth,[2],0.961
same,normalized growth,[3],0.966
same,normalized growth,[4],0.968
same,normalized growth,[5],0.961
same,normalized growth,[6],0.969
same,normalized growth,[7],0.965
same,normalized growth,[8],0.968
same,normalized growth,[9],0.972
same,normalized growth,[10],0.964
same,normalized growth,[11],0.916
same,normalized growth,[12],0.978
same,normalized growth,[13],0.965
same,normalized growth,[14],0.968
same,normalized growth,[15],0.943
same,normalized growth,[16],0.911
same,normalized growth,[17],0.964
same,normalized growth,[18],0.96
same,normalized growth,[19],0.96
same,normalized growth,[20],0.969
same,normalized growth,[21],0.97
same,normalized growth,[22],0.963
same,normalized growth,[23],0.929
same,normalized growth,[24],0.976
same,normalized growth,[25],0.916
same,normalized growth,[26],0.961
same,normalized growth,[27],0.954
same,normalized growth,[28],0.98
same,normalized growth,[29],0.933
same,normalized growth,[30],0.969
same,normalized growth,[31],0.962
same,normalized growth,[32],0.953
same,normalized growth,[33],0.924
same,normalized growth,[34],0.964
same,normalized growth,[35],0.919
same,normalized growth,[36],1
same,normalized growth,[37],0.932
same,normalized growth,[38],0.941
same,normalized growth,[39],0.893
same,normalized growth,[40],0.962
same,normalized growth,[41],0.982
same,normalized growth,[42],0.769 (active)
same,normalized growth,[43],0.914
same,normalized growth,[44],0.891
same,normalized growth,[45],0.906
same,normalized growth,[46],0.968
same,normalized growth,[47],0.948
same,normalized growth,[48],0.965
same,normalized growth,[49],0.973
same,normalized growth,[50],0.924
same,normalized growth,[51],0.968
same,normalized growth,[52],0.954
same,normalized growth,[53],0.966
same,normalized growth,[54],0.961
same,normalized growth,[55],0.932
same,normalized growth,[56],0.963
same,normalized growth,[57],0.908
same,normalized growth,[58],0.921
same,normalized growth,[59],0.995
same,normalized growth,[60],0.888
same,normalized growth,[61],0.968
same,normalized growth,[62],0.944
same,normalized growth,[63],0.93
same,normalized growth,[64],0.927
same,normalized growth,[65],0.965
same,normalized growth,[66],0.873
same,normalized growth,[67],0.971
same,normalized growth,[68],0.946
same,normalized growth,[69],0.929
same,normalized growth,[70],0.948
same,normalized growth,[71],0.967
Cc1ccc(-n2cccc2)c(NS(=O)(=O)c2ccc(-c3ccno3)s2)c1,normalized growth,[1],0.94
same,normalized growth,[2],0.947
same,normalized growth,[3],0.944
same,normalized growth,[4],0.953
same,normalized growth,[5],0.938
same,normalized growth,[6],0.957
same,normalized growth,[7],0.933
same,normalized growth,[8],0.958
same,normalized growth,[9],0.937
same,normalized growth,[10],0.943
same,normalized growth,[11],0.899
same,normalized growth,[12],0.962
same,normalized growth,[13],0.941
same,normalized growth,[14],0.929
same,normalized growth,[15],0.894
same,normalized growth,[16],0.868
same,normalized growth,[17],0.902
same,normalized growth,[18],0.93
same,normalized growth,[19],0.936
same,normalized growth,[20],0.957
same,normalized growth,[21],0.976
same,normalized growth,[22],0.94
same,normalized growth,[23],0.914
same,normalized growth,[24],0.898
same,normalized growth,[25],0.76
same,normalized growth,[26],0.667 (active)
same,normalized growth,[27],0.847
same,normalized growth,[28],0.888
same,normalized growth,[29],0.862
same,normalized growth,[30],0.941
same,normalized growth,[31],0.816
same,normalized growth,[32],0.891
same,normalized growth,[33],0.921
same,normalized growth,[34],0.941
same,normalized growth,[35],0.889
same,normalized growth,[36],0.816
same,normalized growth,[37],0.924
same,normalized growth,[38],0.885
same,normalized growth,[39],0.894
same,normalized growth,[40],0.941
same,normalized growth,[41],0.979
same,normalized growth,[42],0.774 (active)
same,normalized growth,[43],0.923
same,normalized growth,[44],0.915
same,normalized growth,[45],0.905
same,normalized growth,[46],0.947
same,normalized growth,[47],0.918
same,normalized growth,[48],0.93
same,normalized growth,[49],0.965
same,normalized growth,[50],0.939
same,normalized growth,[51],0.953
same,normalized growth,[52],0.9
same,normalized growth,[53],0.939
same,normalized growth,[54],0.943
same,normalized growth,[55],0.9
same,normalized growth,[56],0.941
same,normalized growth,[57],0.906
same,normalized growth,[58],0.906
same,normalized growth,[59],0.923
same,normalized growth,[60],0.833
same,normalized growth,[61],0.952
same,normalized growth,[62],0.896
same,normalized growth,[63],0.872
same,normalized growth,[64],0.883
same,normalized growth,[65],0.953
same,normalized growth,[66],0.791 (active)
same,normalized growth,[67],0.95
same,normalized growth,[68],0.932
same,normalized growth,[69],0.926
same,normalized growth,[70],0.938
same,normalized growth,[71],0.942
